Measurements: PubChem BioAssay AID1159580 (chemical genetic matrix, 2015)
In all, about 5,500 compounds went through this assay and about 2,000 (36%) were called active. About 18% were inconclusive and are not listed. Rule as the data show it: active = normalized growth mostly below about 0.91 (no sharp cut-off); inconclusive = no clear call, values can overlap the other calls; inactive = mostly above about 0.92. This is one part of the list.

Assay: chemical genetic growth profiling, strain panel (AID 1159580);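 also: tested at 20 µM; growth read once vehicle control cultures reached saturation at 30 °C; 1 = growth at the plate median or of vehicle wells; lower values mean less growth of the strain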
Details: growth OD
[1] = S. cerevisiae deletion strains, locus YDR150W, strain NUM1, hits give low values
[2] = S. cerevisiae deletion strains, locus YGR078C, strain PAC10, hits give low values
[3] = S. cerevisiae deletion strains, locus YJR075W, strain HOC1, hits give low values
[4] = S. cerevisiae deletion strains, locus YMR263W, strain SAP30, hits give low values
[5] = S. cerevisiae deletion strains, locus YMR307W, strain GAS1, hits give low values
[6] = S. cerevisiae deletion strains, locus YNL153C, strain GIM3, hits give low values
[7] = S. cerevisiae deletion strains, locus YPL055C, strain LGE1, hits give low values

Measured: normalized growth

COc1ccc(CCN(C)CCc2ccc(OC)c(OC)c2)cc1OC
inactive: S. cerevisiae deletion strains, locus YAL040C, strain CLN3, hits give low values 1.08 | S. cerevisiae deletion strains, locus YCL061C, strain MRC1 (second series), hits give low values 0.998 | [1] 1.01 | S. cerevisiae deletion strains, locus YDR363W, strain ESC2, hits give low values 1.01 | S. cerevisiae deletion strains, locus YER002W, strain NOP16, hits give low values 1.01 | [2] 0.992 | [3] 0.983 | [4] 0.999 | [5] 0.998 | [6] 1.03 | S. cerevisiae deletion strains, locus YNL175C, strain NOP13, hits give low values 1.02 | S. cerevisiae deletion strains, locus YNL197C, strain WHI3, hits give low values 1.01 | S. cerevisiae deletion strains, locus YNL224C, strain SQS1, hits give low values 1.01 | S. cerevisiae deletion strains, locus YOR083W, strain WHI5 (second series), hits give low values 1.02 | [7] 0.985

COc1ccc(CCNC(=S)NCCc2ccc(OC)c(OC)c2)cc1OC
inactive: S. cerevisiae deletion strains, locus YAL013W, strain DEP1, hits give low values 0.998 | S. cerevisiae deletion strains, locus YBR229C, strain ROT2, hits give low values 0.988 | S. cerevisiae deletion strains, locus YCL061C, strain MRC1, hits give low values 0.993 | S. cerevisiae deletion strains, locus YDL101C, strain DUN1, hits give low values 0.989 | [1] 0.985 | S. cerevisiae deletion strains, locus YEL061C, strain CIN8, hits give low values 0.987 | [2] 0.981 | S. cerevisiae deletion strains, locus YHR030C, strain SLT2, hits give low values 1 | S. cerevisiae deletion strains, locus YHR087W, strain rtc3, hits give low values 0.979 | S. cerevisiae deletion strains, locus YJL187C, strain SWE1, hits give low values 0.994 | S. cerevisiae deletion strains, locus YJR043C, strain POL32, hits give low values 0.993 | [3] 1.04 | S. cerevisiae deletion strains, locus YLR039C, strain RIC1, hits give low values 1.04 | S. cerevisiae deletion strains, locus YLR058C, strain SHM2 (second series), hits give low values 1 | S. cerevisiae deletion strains, locus YLR085C, strain ARP6, hits give low values 1.02 | S. cerevisiae deletion strains, locus YLR262C, strain YPT6, hits give low values 1.02 | S. cerevisiae deletion strains, locus YML094W, strain GIM5, hits give low values 0.981 | S. cerevisiae deletion strains, locus YMR219W, strain ESC1, hits give low values 1 | [4] 1.06 | [5] 1.06 | S. cerevisiae deletion strains, locus YNL128W, strain TEP1, hits give low values 1.02 | [6] 0.992 | S. cerevisiae deletion strains, locus YNL298W, strain CLA4 (second series), hits give low values 1.01 | S. cerevisiae deletion strains, locus YNL322C, strain KRE1, hits give low values 0.992 | S. cerevisiae deletion strains, locus YNR030W, strain Alg12, hits give low values 1 | [7] 0.982 | S. cerevisiae deletion strains, locus YPL241C, strain CIN2, hits give low values 1.08 | S. cerevisiae deletion strains, locus YPR135W, strain CTF4, hits give low values 1.05 | S. cerevisiae strains, strain wild type, hits give low values 1.01
